Inconclusive results are not listed. Active and inactive are the calls of the source. How the source made its calls: active means hit-call score of the fitted dose curve at least 0.9, where 1 is the maximum; inconclusive means response in the unintended direction; inactive means score below 0.9.
biological target: Bile acid receptor (Homo sapiens) (UniProt Q96RI1); test: OT_FXR_FXRSRC1_1440: Odyssey Thera (OT) 24-hour HEK293T Protein-Complementation Assay for Farnesoid X receptor/SRC-1 Co-activator (AID 2283384)
Sequence (Q96RI1 whole entry, looked up, the tested form may be a part): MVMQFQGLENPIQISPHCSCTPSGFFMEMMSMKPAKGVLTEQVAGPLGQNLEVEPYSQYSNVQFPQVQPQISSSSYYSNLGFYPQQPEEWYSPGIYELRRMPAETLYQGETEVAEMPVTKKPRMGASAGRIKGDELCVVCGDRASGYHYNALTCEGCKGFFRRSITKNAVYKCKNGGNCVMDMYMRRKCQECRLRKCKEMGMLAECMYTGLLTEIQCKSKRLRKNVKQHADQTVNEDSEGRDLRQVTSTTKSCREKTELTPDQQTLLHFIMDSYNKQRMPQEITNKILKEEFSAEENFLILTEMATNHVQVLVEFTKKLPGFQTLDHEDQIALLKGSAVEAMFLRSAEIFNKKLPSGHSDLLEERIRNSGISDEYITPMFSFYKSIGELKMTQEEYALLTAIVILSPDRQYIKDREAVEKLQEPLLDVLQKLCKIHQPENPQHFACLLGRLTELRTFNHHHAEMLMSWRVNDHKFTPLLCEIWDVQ
Summary of the method: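 Compounds are applied to human kidney HEK293T cells expressing bait and prey fused to reporter protein fragments; after 24 h, reconstituted reporter fluorescence is measured. Activity is fitted as signal gain over DMSO.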

SMILES	outcome	AC50
O=C1CCCN1	inactive	
CCC1(c2ccc(N)cc2)CCC(=O)NC1=O (stereo unspecified)	inactive	
O=C(O)C(F)(F)C(F)(F)C(F)(F)C(F)(F)C(F)(F)C(F)(F)C(F)(F)C(F)(F)C(F)(F)C(F)(F)F	inactive	
COP(=O)(OC)O/C(=C\Cl)c1cc(Cl)c(Cl)cc1Cl	inactive	
C=CC(=O)OCCCCCC(C)C	inactive	
COP(=O)(OC)OC	inactive	
c1cc[c]([Hg][c]2ccccc2)cc1		51.6 µM (active)
CCOP(=S)(OCC)Oc1nc(Cl)c(Cl)cc1Cl		76.4 µM (active)
CC(C)(C)c1cc(O)ccc1O		62.2 µM (active)
Fc1ccc(C2(Cn3cncn3)OC2c2ccccc2Cl)cc1 (stereo unspecified)		18.9 µM (active)
CC1(C)CCC(Cc2ccc(Cl)cc2)C1(O)Cn1cncn1 (stereo unspecified)		31.6 µM (active)

Source: PubChem BioAssay (EPA / NIEHS)
